# High-throughput results from PubChem.
# BRCA1 expr up – BRCA1 expression activation. MCF7-BRCA1-FFLuc reporter, luminescence, 48 h; response scale: scaled: vehicle 0%, 10 µM genistein 100%. Potency, µM (series often up to 46.1 µM), without a hit: at the top dose activation, usual class: activators. 1.1% of 380,000 active. AID 624202; also: nearly all actives have a fitted effect of over 80% in size
#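 Reporter cells (MCF7, BRCA1 promoter-firefly luciferase) received library compounds across a concentration series for 48 h. End-point luminescence was measured and concentration-effect curves derived after normalization.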
# EPAC1 antagonist – EPAC1 (human) antagonism; O95398; 0.14% of 360,000 active; AID 720709; EPAC1 GEF assay, Rap1b-BODIPY-GDP exchange fluorescence; Potency, µM (titrated, usually from 115 µM), for the others: at the top dose activity change, negative = inhibition, hits mostly inhibitors;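 also: plate controls were vehicle for no effect and positive control for full effect; nearly all actives have a fitted effect of over 50% in size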
# USP1-UAF1 inh – blocks the human USP1/UAF1 deubiquitinase complex. O94782. recombinant USP1/UAF1, Ub-Rhodamine cleavage fluorescence. 0.23% of 390,000 active. Potency, µM (series often up to 57.1 µM), without a hit: at the top dose activity change, negative = inhibition, usual class: inhibitors. AID 743255; also: % is scaled to controls: 0 for no effect and ±100 for the full control effect; nearly all actives have a fitted effect of over 60% in size
# Target sequence (O94782 whole entry, looked up): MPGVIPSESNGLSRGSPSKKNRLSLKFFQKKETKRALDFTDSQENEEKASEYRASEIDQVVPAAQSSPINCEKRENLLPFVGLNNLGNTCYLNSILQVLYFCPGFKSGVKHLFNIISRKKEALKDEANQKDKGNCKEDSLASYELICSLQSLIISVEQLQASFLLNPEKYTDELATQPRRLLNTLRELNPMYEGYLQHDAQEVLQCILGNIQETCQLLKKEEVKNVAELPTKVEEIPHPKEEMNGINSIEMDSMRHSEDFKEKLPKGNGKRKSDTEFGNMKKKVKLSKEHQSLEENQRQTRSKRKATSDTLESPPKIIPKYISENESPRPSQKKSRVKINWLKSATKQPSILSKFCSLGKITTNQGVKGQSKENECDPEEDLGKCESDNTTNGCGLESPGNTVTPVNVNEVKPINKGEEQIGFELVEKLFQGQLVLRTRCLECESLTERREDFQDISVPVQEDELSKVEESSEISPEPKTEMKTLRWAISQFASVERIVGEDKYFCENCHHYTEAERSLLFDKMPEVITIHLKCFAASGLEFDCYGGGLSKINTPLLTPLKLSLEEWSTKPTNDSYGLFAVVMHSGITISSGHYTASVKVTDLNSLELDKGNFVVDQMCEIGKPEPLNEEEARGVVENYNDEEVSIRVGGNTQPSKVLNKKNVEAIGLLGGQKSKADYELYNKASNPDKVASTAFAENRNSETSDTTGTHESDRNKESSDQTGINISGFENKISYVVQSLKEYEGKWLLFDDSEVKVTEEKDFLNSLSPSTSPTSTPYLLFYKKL
#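 USP1/UAF1 complex at 1 nM was preincubated with compound for 15 min at room temperature, then Ub-Rho substrate (150nM final) was added. Fluorescence (480/540 nm) was read kinetically, 6 reads every 60 seconds.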
# EPAC1 ag – EPAC1 (human) agonism | 0.073% of 360,000 active | Potency, µM (doses to about 154 µM), for inactives: top-dose activation, usual class: activators | EPAC1 agonist qHTS, biochemical assay; response scale: 100% = response to 6.5 mM cAMP; also: nearly all actives have a fitted effect of over 60% in size
#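 EPAC1 100 nM, Rap1B–BODIPY-GDP 250 nM, unlabeled GDP 50 uM; compound titration; 5 min RT; kinetic read ex480/em540 at 5-min intervals ×30 min; data normalized to 6.5 mM cAMP agonist control.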
# EPAC2 antagonist – EPAC2 (human) antagonism; Q8WZA2; EPAC2 GEF exchange of Rap1B-BODIPY-GDP, fluorescence; Potency, µM (doses to about 114 µM), for inactives: top-dose activity, negative = inhibition, usual class: inhibitors; 0.18% of 360,000 active; AID 720708; also: % is scaled to controls: 0 for no effect and ±100 for the full control effect; nearly all actives have a fitted effect of over 45% in size
# EPAC2 agonist – agonists of human EPAC2 (RAPGEF4) | Q8WZA2 | EPAC2 activation, biochemical qHTS; response scale: 100% = 6.5 mM cAMP response | Potency, µM (doses to about 154 µM), for inactives: at the top dose activation, actives largely listed as activators | 0.079% of 360,000 active | AID 720711; also: nearly all actives have a fitted effect of over 50% in size
#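 Nucleotide exchange monitored as fluorescence drop when BODIPY-GDP leaves Rap1B. Reaction: 100 nM EPAC2, 250 nM RAP1B-BODIPY-GDP, 50 uM GDP, room temperature, kinetic read over 30 min. Activity expressed relative to 6.5 mM cAMP.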
# Active calls of the source: *; u = inconclusive; x = not tested or not shown; [ ] = another dose, or the depositor's remark. Rows were chosen to be rich in hits. Some 1.4% of all compounds tested hit in one or more screens of this group. Calls follow the shape of the dose curve; as a rule, active = well fitted curve in the direction sought with a large enough effect; inconclusive = small, poorly fitted or top-dose-only effect, or another doubt; inactive = no such curve, though single readings can be large; an effect the other way counts as inactive or inconclusive. Potency is read from the fitted curve at half-maximal effect.
SMILES,BRCA1 expr up,EPAC1 antagonist,USP1-UAF1 inh,EPAC1 ag,EPAC2 antagonist,EPAC2 agonist
O=C(NC(=S)Nc1ccccc1[N+](=O)[O-])c1ccccc1Cl,13µM*,-9%,-8%,14%,-6%,14%
Cc1ccc(Cl)cc1-n1nnc(-c2nc(-c3ccc4c(c3)OCO4)no2)c1C,x,x,-7%,x,x,x
CC1(C(=O)Nc2ccc3c(c2)OCCO3)CCN1C(=O)c1ccccc1CCc1ccccc1 (stereo not given),-2%,-5%,x,-13%,17%,16%
COc1ccc(OC)c(S(=O)(=O)N/N=C\c2ccc3c(c2)OCO3)c1,13µM*,-17%,-21%,-3%,-1%,9%
CCOc1ccc(N/C(C)=C\C(=O)c2ccc3c(c2)OCCO3)cc1,13µM*,-24%,-10%,10%,-3%,26%
O=C(Nc1ccc2ncccc2c1)c1ccccc1Br,7.1µM*,-11%,-28%,-3%,14%,-2%
Cc1cc(C)n(Cc2ccccc2)c(=O)c1S(=O)(=O)c1ccccc1,1%,-6%,-17%,0%,2%,14%
O=C(Cn1nc(Cc2ccncc2)c2ccccc2c1=O)N1CCc2ccccc2C1,4%,-6%,28µM*,-7%,0%,14%
O=C1CC(=O)Nc2cc(S(=O)(=O)Nc3cccc(C(F)(F)F)c3)ccc2N1,-2%,18%,-21%,-1%,-3%,-4%
COc1ccc(C2=CC3=C(Br)C(=O)C(C)(OC(=O)c4cccs4)C(=O)C3=CO2)cc1 (stereo not given),-6%,u,35µM*,-13%,-24%,27%
Cc1cc(C)nc(NC(=O)Nc2ccc(F)cc2F)n1,4µM*,18%,-24%,10%,4%,2%
CN1/C(=C\C=C2/SC(=S)N(CC(=O)O)C2=O)C(C)(C)c2ccccc21,-13%,1%,25µM*,63µM*,47%,112µM*
Cn1cc(/C=C/c2cc[n+](C)cc2)c2cc(F)ccc21,-77%,94%,28µM*,u,74%,u
COc1cccc(CNC(=O)[C@@H]2CCCN2C(=O)[C@@H]2CCCN2S(=O)(=O)c2ccc(OC)c(C)c2)c1,1%,1%,x,-17%,-8%,-3%
CCOC(=O)/C(=C\c1ccc(N2CCC(c3ccccc3)=N2)cc1)C(C)=O,-25%,11%,28µM*,u,169%,100µM*
O=[N+]([O-])c1cc(-c2ccccc2)cc([N+](=O)[O-])c1O,-67%,u,u,1%,56µM*,0%
N#Cc1c(/N=C/c2ccco2)sc2c1CCC2,2%,7%,-17%,3%,2%,10µM*
COc1ccc(NC(=O)Nc2cccc(OC)c2)cc1,11µM*,u,-22%,6%,-13%,12%
O=C(N/N=C/c1c(O)n(-c2ccccc2Cl)c(=O)c2ccccc12)c1cccnc1,-25%,u,u,-12%,-22%,-1%
Cc1nnc(-c2ccc(N3CCOCC3)c([N+](=O)[O-])c2)o1,24%,-10%,-6%,-6%,0%,0%
COc1ccc(CCN(C)C(=O)CCc2nnc(-c3ccccc3)o2)cc1OC,u,-2%,-19%,1%,2%,6%
O=C(c1ccc2c3n(nc2c1)-c1ccc(Cl)cc1CO3)N1CCOCC1,6.3µM*,-12%,-16%,3%,3%,5%
CC1CCCC(NC(=O)c2ccc3c(c2)OCO3)C1C (stereo not given),3.5µM*,-8%,-16%,7%,-1%,8%
CCCCCCCCCCCCCCCCCCNc1ccn(C2OC(COP(=O)(O)OCC3OC(n4cc(F)c(=O)[nH]c4=O)CC3O)C(O)C2O)c(=O)n1 (stereo not given),-58%,22µM*,u,-35%,4%,9%
CCN(c1ccccc1)c1cc2ccccc2c(=O)[nH]1,0%,u,25µM*,-11%,-14%,-16%
SMILES,BRCA1 expr up,EPAC1 antagonist,USP1-UAF1 inh,EPAC1 ag,EPAC2 antagonist,EPAC2 agonist
O=C(Nc1ccccc1O)c1ccc(NC(=O)C2CC2)cc1,1.8µM*,-5%,-16%,-19%,-8%,2%
Cc1ccccc1/C=N/NC(=O)CSc1nc2ccccc2o1,-15%,9%,-14%,-2%,7%,-6%
Cc1ccc2oc(C(=O)Nc3ccc(S(=O)(=O)Nc4onc(C)c4C)cc3)c(C)c2c1,11µM*,-22%,-22%,-20%,u,-5%
Cc1cc(C)n(Cc2ccc(C(=O)O)cc2)n1,18%,-8%,-6%,5%,-1%,8%
CCc1cccc(NC(=O)Nc2cccs2)c1,11µM*,-8%,-16%,0%,-8%,8%
COc1ccc(N(CC(=O)N/N=C(\C)c2ccc(OC)c(OC)c2)S(=O)(=O)c2ccccc2)cc1,-14%,-17%,-22%,-14%,-1%,7%
O=C(CCC1CCCCC1)NCCS(=O)(=O)N1CCN(c2ccc(F)cc2)CC1,-21%,-15%,-19%,1%,7%,3%
CC1=C(C(=O)Nc2ccccc2)C(c2ccncc2)n2nc(SCc3ccccc3Cl)nc2N1 (stereo not given),0%,x,-9%,x,x,x
Cc1ccc(C(=O)NC2(O)C(=O)c3ccccc3C2=O)cc1C,0%,u,u,3%,-27%,23%
CCN(CC)S(=O)(=O)c1cccc(C(=O)Nc2sc3c(c2C#N)CCC(C)C3)c1 (stereo not given),13%,x,-22%,x,x,x
O=C(NC(=O)c1ccc(Cl)cc1)OC1CCCCC1,13µM*,-16%,-19%,-10%,9%,2%
COc1cc(NC(=O)c2c(OC)cccc2OC)ccc1NC(=O)c1cc2ccccc2o1,11µM*,-8%,-23%,0%,5%,10%
O=C(NCCc1cccs1)c1ccc(Cl)c(Cl)c1,4µM*,-6%,-16%,5%,-6%,12%
O=C(CSc1nc2ccc(Cl)cc2o1)NCc1ccc2c(c1)OCO2,-25%,2%,-3%,-18%,-12%,-2%
COc1ccc2sc(NC(C)=O)nc2c1,u,-2%,1%,4%,-2%,-1%
CC(C)(C)c1ccc(C(=O)N2CCC(C(=O)NCC3CCCO3)CC2)cc1 (stereo not given),8.9µM*,-29%,-4%,1%,-3%,-9%
Cc1[nH]c2ccccc2c1C(=O)C(=O)Nc1ccc2c(c1)OCCO2,10µM*,-11%,-23%,-10%,-1%,16%
Cc1ccc(CNC(=O)c2ccc(CSCc3ccc(Cl)cc3)o2)cc1,x,x,-30%,x,x,x
CN(C)c1cc(Cl)c2nonc2c1N,-5%,50µM*,32µM*,10%,-1%,2%
Cc1nc(COC(=O)c2c(C)nn(-c3ccccc3)c2C)cs1,13µM*,4%,-13%,9%,23%,3%
O=C(CCCl)Nc1cccc2cccnc12,-60%,x,x,x,x,x
Cc1ccc(CN2CCSc3ccc(C(=O)Nc4ccc(F)cc4F)cc32)cc1,x,x,-18%,x,x,x
CCOc1ccc(-n2cnc3scc(-c4ccc(OC)c(OC)c4)c3c2=O)cc1,-32%,-10%,-15%,6%,50µM*,14%
